# Where “and” joins values, the source holds several entries; their conditions need not be identical. Equal values may be shown once. The campaign covered roughly 75,000 compounds. About 5,700 (7.6%) were called active. Where a call stands in place of a potency, no number is given. Not shown: some 7% with an inconclusive outcome. Calls come from the whole dose curve; as a rule, active = well fitted inhibition curve with a large enough effect; inconclusive = small, poorly fitted or top-dose-only effect; inactive = no such curve, though single readings can be large or run the other way. For the sample, actives were picked, then their nearest neighbours and some compounds at random.
# Molecular target: 3-hydroxyacyl-CoA dehydrogenase type-2 (Homo sapiens) (UniProt Q99714)
# Experiment: qHTS Assay for Inhibitors of HSD17B4, hydroxysteroid (17-beta) dehydrogenase 4; note: nearly all actives have a fitted effect of over 70% in size
# Settings: recombinant HSD17B10, NADH fluorescence kinetic; series mostly up to 57.1 µM
# Description: Assay Overview: NIH Molecular Libraries Screening Centers Network [MLSCN] NIH Chemical Genomics Center [NCGC] Structural Genomics Consortium [SGC] Grant number: None HADH2: Hydroxyacyl-Coenzyme A dehydrogenase, type II, was supplied by researchers at the Structural Genomics Consortium, Oxford University lab (PI Udo Oppermann). The mitochondrial enzyme 17-hydroxysteroid dehydrogenase type 10 (HSD17-10) previously classified as type II hydroxyacyl-CoA dehydrogenase (HADH2) catalyzes the NAD+ dependent oxidation of a variety of substrates including acyl-CoAs, androgens and neurosteroids as well as bile acids(Shafqat N, Marschall HU, Filling C, et al. Biochemical Journal. 2003;376(Pt 1):49-60). […] The enzyme was produced by E.coli fermentation as His-tagged recombinant for the purpose of X-ray structure determination, and had been mass-spectrometry characterized. Inhibition of HADH2 activity was screened by utilizing beta-hydroxybutyryl coenzyme A as an electron donor and NAD+ as an electron acceptor/cofactor. An increase in the fluorescence intensity due to conversion of NAD+ to NADH was used to measure the enzyme activity.
# Assay Protocol: Buffer: 100 mM Tris-HCl pH 9.0, containing 0.01 % Tween-20. Reagents/Controls: Buffer in columns 3 and 4 as negative control (no enzyme). Substrate/cofactor solution: 1 mM NAD+ and 90 uM beta-hydroxybutyryl coenzyme A (Sigma-Aldrich, St. Louis, MO) final concentrations dispensed throughout the plate. Enzyme: 20 nM HADH2 final concentration in columns 1, 2, 5-48. Column 1 is neutral (100% activity). Column 2 contained titration of apomorphine (Sigma-Aldrich, A 4393, PubChem CID 2215, top concentration 500 uM, then 1:2 dilution in duplicate) Assay Steps: Three uL of enzyme were dispensed to 1536-well Greiner black solid bottom plates. Compounds and controls (23 nL) were transferred via Kalypsys PinTool. The plates were incubated for 15 min at room temperature, and then 1 uL of substrate/cofactor solution was added to start the reaction. The plates were immediately transferred to and read every 30 seconds for 4 min on ViewLux High-throughput CCD imager (Perkin-Elmer) using 360 nm excitation and 450 nm emission fluorescence protocol. The fluorescence intensity difference between the last and the first time points was used to compute reaction progress.
# Potency is the fitted concentration of half-maximal effect.
SMILES,Potency,"activity change, negative = inhibition"
C#CCNc1nc(C(C)C)nc2c1nnn2Cc1ccccc1F,inactive,–
COCCCn1c2nc3ccccc3nc2c2c(=O)n(Cc3ccc(Cl)cc3)c(C)nc21,2 µM (active),–
O=C(O)CCC(=O)NCc1ccc2[nH]c3c(c2c1)CCCC3,inactive,–
COc1ccc(OCCCC(=O)Nc2nnc(C3CCCO3)s2)cc1 (stereo not given),inactive,–
COc1cccc(OC)c1C(=O)Nc1nnc(C(C)C)s1,inactive,–
Cc1ccc(F)cc1NC(=O)c1ccc2c(c1)OCO2,inactive,–
CCCC[C@@H]1C[C@H]1C(NC(=O)c1ccc(-c2ccccc2)cc1)c1ccc(-c2ccccc2)cc1 (stereo not given in full),inactive,–
Cc1c(NC(=O)C(C)OC(=O)c2cc3c4ccccc4n(C)c3s2)c(=O)n(-c2ccccc2)n1C (stereo not given),3.98 µM (active),–
OC(COc1ccccc1)Cn1cc(Br)cn1 (stereo not given),inactive,–
CCCCCCCCCCCC(=O)O,inactive,–
COc1ccccc1C(=O)NCCn1cc(SCC(=O)NCc2ccco2)c2ccccc21,inactive,–
COc1ccc(-c2nc3cnc(Oc4ccccc4)nc3n(Cc3cccs3)c2=O)cc1,12.6 µM (active),–
O=C(Nc1ncc2c(n1)CC(c1ccco1)CC2=O)c1ccc(Cl)cc1 (stereo not given),inactive,–
CCn1c(=N)c(C(=O)NCCCOC)cc2c(=O)n3cccc(C)c3nc21,31.6 µM (active),–
c1ccc(-c2oc3ncnc(N4CCOCC4)c3c2-c2ccccc2)cc1,10 µM (active),–
O=C(c1cccc(C(=O)N2CCN(c3ccc(F)cc3)CC2)c1)N1CCN(c2ccc(F)cc2)CC1,inactive,–
COC(=O)c1c(NC(=O)CSc2nncs2)sc2c1CCCCC2,inactive,–
BrC1C(Br)C(Br)C(Br)C(Br)C1Br (stereo not given),inactive,–
CCCc1nc2c3cnn(-c4cccc(Cl)c4)c3ncn2n1,inactive,–
C[C@H]1O[C@@H](CC(=O)O)Cc2c1c(O)c1c(O)cc(-c3cc(=O)c4c(=O)c5c(c(=O)c=4c3=O)C[C@H](CC(=O)O)O[C@@H]5C)c(O)c1c2O,3.98 µM (active),–
c1ccc(-n2ncc3c2ncn2c(CSc4nc5ccccc5s4)nnc32)cc1,inactive,–
CC1CCN(Cc2nc3c(c(=O)n(C)c(=O)n3C)n2CCc2ccccc2)CC1,inactive,–
CC1(C)OC2CO[C@]3(COS(N)(=O)=O)OC(C)(C)OC3C2O1 (stereo not given in full),inactive,–
COc1ccc2[nH]c3c(=O)n(Cc4ccco4)cnc3c2c1,3.16 µM (active),–
OCCN1CCN(CC/C=C2\c3ccccc3Sc3ccc(C(F)(F)F)cc32)CC1,inactive,–
Cc1cc(C(F)(F)F)n2ncc(-c3ccccc3)c2n1,inactive,–
COc1ccccc1Nc1ncc(C(C)=O)c(C)n1,inactive,–

SMILES,Potency,"activity change, negative = inhibition"
N[C@H](C(=O)O)c1ccc(C(=O)O)c(O)c1,39.8 µM (active),–
CCc1ccc(N2CC(C(=O)NC3=NCCS3)CC2=O)cc1 (stereo not given),inactive,–
COc1ccc(N2C(=O)CCC(C(=O)Nc3ccccn3)C2c2ccc(OC)c(OC)c2)cc1 (stereo not given),inactive,–
COC(=O)[C@@]1(Cc2ccc(OC)cc2)[C@H]2c3cc(C(=O)N4CCCC4)n(Cc4ccc(OC(F)(F)F)cc4)c3C[C@H]2CN1C(=O)c1ccccc1,inactive,–
CCOC(=O)NCc1ccc2c(c1)OCO2,inactive,–
CCc1cc(=O)oc2cc(C)cc(OC(C)C(=O)O)c12 (stereo not given),31.6 µM (active),–
COc1ccc2c(c1OC)C(=O)N(c1ncn[nH]1)C2,31.6 µM (active),–
CCn1c(NCCc2ccc(OC)c(OC)c2)nc2c1c(=O)n(C)c(=O)n2C,inactive,–
Cc1cc(C)cc(N)c1,inactive,–
O=C(OCC(COC(=O)c1ccccc1)(COC(=O)c1ccccc1)COC(=O)c1ccccc1)c1ccccc1,inactive,–
CCC(C)NC(=O)C1CCC(=O)N1Cc1ccc(C)cc1 (stereo not given),inactive,–
O=C(O)CCCCC(=O)O,inactive,–
COc1cc(C2C(C(=O)Nc3ccc(F)cc3)=C(C)Nc3nc(CCCO)nn32)cc(OC)c1OC (stereo not given),inactive,–
Cc1ccc2cc(C#N)c(SCC(=O)NCC3CCCO3)nc2c1C (stereo not given),inactive,–
CCCCN(CC)CCCNC(=O)CS(=O)(=O)Cc1nc(-c2cccc(OC)c2)oc1C,inactive,–
CC(C)(C)c1ccc(OC2C=CC(C#Cc3ccccc3)OC2CO)cc1 (stereo not given),–,-6.55% [at 11.4 µM] (inactive)
CCN(CC)C(=O)c1sc(NC(=O)c2ccco2)c(C#N)c1C,inactive,–
COc1cccc(N2CC(C(=O)Nc3c(C)cccc3C)CC2=O)c1 (stereo not given),inactive,–
C#CC(C)(C)NC(=O)CSc1nc2c(c(=O)n(C)c(=O)n2C)n1CCCC,inactive,–
CC(C)(C)c1cc(C(=O)NCc2cccnc2)ccn1,inactive,–
Cc1noc(NS(=O)(=O)c2ccc(NC(=O)C34CCC(CC3)C4)cc2)c1C,inactive,–
Cc1cc(Nc2ccc(Br)cc2F)n2ncnc2n1,inactive,–
COc1ccc(OC)c(S(=O)(=O)Nc2ccccc2F)c1,inactive,–
COc1cccc(Cn2c(=O)c(C)nc3cnc(Oc4ccccc4)nc32)c1,inactive,–
Cn1c(-c2ccc(C(=O)c3ccccc3)s2)nc2ccccc21,25.1 µM (active),–
CCOc1cc(C2C(C(=O)OC)=CN(C3CCCC3)C=C2C(=O)OC)cc(Br)c1O,25.1 µM (active),–
Cc1ccc(F)cc1NC(=O)c1cccc(N(C)C)c1,inactive,–

SMILES,Potency,"activity change, negative = inhibition"
Cc1ccccc1NC(=O)c1ccccc1,inactive,–
CN1CCN(c2ncc3nc(-c4ccc(Cl)cc4)c(=O)n(-c4ccccc4)c3n2)CC1,25.1 µM (active),–
Fc1ccc2[nH]c3c(N4CCSCC4)ncnc3c2c1,25.1 µM (active),–
COc1ccc(C2CC(c3ccccc3)Nc3ncnn32)cc1 (stereo not given),inactive,–
CC(=NCC1CCCO1)c1c(O)[nH]c(=O)[nH]c1=O (stereo not given),inactive,–
CC[C@]1(C)CC(=O)NC1=O,inactive,–
CCN(CC)S(=O)(=O)c1cc(C(=O)Nc2ccccn2)ccc1C,inactive,–
Oc1ccc(O)c2c(O)cccc12,12.6 µM (active),–
CCCS(=O)(=O)N1CCC(C(=O)NCCc2ccc(OC)c(OC)c2)CC1,inactive,–
CN1CCC(CNC(=O)c2ccc(-n3c(=O)c(=O)[nH]c4ccccc43)cc2)CC1,inactive,–
O=C(NCCc1ccc(Cl)cc1)C1CC(=O)N(C2CCCCC2)C1 (stereo not given),inactive,–
C[C@@H](N)[C@@H](C)Cc1ccccc1,–,4.93% [at 11.4 µM] (inactive)
c1cncc(-c2nc(N3CCNCC3)c3ccccc3n2)c1,inactive,–
Cn1nnc2cc(C(=O)NCCC3=CCCCC3)ccc21,inactive,–
Cc1csc(NC(=O)NC2(C(F)(F)F)Oc3ccccc3O2)n1,25.1 µM (active),–
O=C(OCCN1CCOCC1)C1(c2ccccc2)CCCCC1,inactive,–
CCOC(=O)c1c(NC(=O)CCC(=O)NCc2ccco2)sc2c1CCCC2,inactive,–
CCOc1nc(-c2ccc(OC)cc2)ccc1-c1noc(-c2cc(OC)c(OC)c(OC)c2)n1,3.16 µM (active),–
Cn1c(NC(=O)c2ccc3c(c2)OCO3)cc(=O)n(C)c1=O,inactive,–
O=C(C1CCCO1)N1CCC(c2nc3ccccc3[nH]2)CC1 (stereo not given),inactive,–
CCCCNC(=O)CSc1nnc(-c2ccco2)n1C,inactive,–
Fc1ccc(-c2nnc(CSc3nnc(-c4ccc5c(c4)OCO5)o3)o2)cc1,inactive,–
CCCOc1ccc(C2c3c(oc4cc(C)c(C)cc4c3=O)C(=O)N2CCCN2CCOCC2)cc1 (stereo not given),inactive,–
Cn1c(SCC(=O)N2CCOCC2)nnc1-c1ccc(NC(=O)c2ccccc2F)cc1,inactive,–
Cc1nnc(NC(=O)CCC(=O)N2CCC(C)CC2)s1,inactive,–
O=C(c1cc(-c2cccs2)on1)N1CCCCC1,inactive,–
COc1ccccc1-n1c(CNC(=O)c2ccccc2)nnc1SCC(=O)Nc1nnc(C)s1,inactive,–

SMILES,Potency,"activity change, negative = inhibition"
COc1ccc(OC)c(CNC(=O)CCc2nc(-c3cccs3)no2)c1,inactive,–
Cc1cc(NC(=O)COC(=O)c2ccc(F)c(S(=O)(=O)N3CCOCC3)c2)no1,inactive,–
Cc1oc2nc(SCC(=O)NCc3cccnc3)nc(N)c2c1C,inactive,–
c1ccc(-c2[nH]ncc2-c2nc3ccccc3[nH]2)cc1,12.6 µM (active),–
C[C@H]1CC[C@H](C(=O)O)N[C@@H]1c1ccc(C#Cc2ccccc2)cc1,–,-1.28% [at 11.4 µM] (inactive)
O=c1[nH][nH]c(=O)c2cc(N3CCCC3)ccc12,31.6 µM (active),–
CCCn1c(=O)c2[nH]c(C3CCCC3)nc2n(CCC)c1=O,inactive,–
COc1ccc(-c2cc3ccc(OCc4nn[nH]n4)cc3oc2=O)cc1,25.1 µM (active),–
Cc1nnc(SCC(N)=O)n1CC1CCCO1 (stereo not given),inactive,–
Cc1nn(CC(=O)Nc2ccc3c(c2)nc(CN2CCCCC2)n3C)c(=O)c2ccccc12,inactive,–
N#CCCN1CCN(S(=O)(=O)c2ccc(S(=O)(=O)NC3CCCCC3)cc2)CC1,inactive,–
O=C(CC1OC(=O)c2ccccc21)NC1CCCCC1 (stereo not given),inactive,–
COc1ccccc1OCCNCC(O)COc1cccc2[nH]c3ccccc3c12 (stereo not given),inactive,–
O=C(C1CCCO1)N(Cc1ccccc1)c1ccccc1 (stereo not given),inactive,–
Cc1ccc2oc(=O)ccc2c1,inactive,–
COc1ccc(/C=C/NC(=O)Cc2ccc(OC)c(OC)c2)cc1,–,-1.94% [at 11.4 µM] (inactive) and 1.41% [at 11.4 µM] (inactive)
CCCc1nc2ccccc2c(=O)n1NC(=O)c1c(O)c2ccccc2[nH]c1=O,inactive,–
O=C(CN1C2CCC1CC(NC(=O)C1CC1)C2)NCc1ccccc1 (stereo not given),inactive,–
CN1CCCC1CCO[C@@](C)(c1ccccc1)c1ccc(Cl)cc1 (stereo not given in full),inactive,–
O=C(OCc1nnc(-c2ccccc2)o1)c1ccc2c(c1)C(=O)N(CCc1ccccc1)C2=O,inactive,–
CCCOC(=O)Nc1sc2c(c1C(=O)OCC)CCC2,inactive,–
CC(C)(C)c1nc(NCC2CCCO2)c2nnn(Cc3ccccc3)c2n1 (stereo not given),inactive,–
CCS(=O)(=O)N(C)[C@@H]1c2cc(C#N)ccc2OC(C)(C)[C@H]1O,inactive,–
CC(C)(O)CCC(O)[C@@](C)(O)C1CC[C@]2(O)C3=CC(=O)C4CC(O)C(O)C[C@]4(C)C3CC[C@]12C (stereo not given in full),inactive,–
